This passage reports NF-kB reporter, IRF reporter and viability score results from the supplement of paper PMC10646978.

± gives the standard deviation.

Holding throughout (conditions): modulator concentration 10 µM
Assay [1] deals with RAW-Dual (murine macrophage reporter line). Nature of the assay: NF-kB reporter (SEAP) activity fold change vs agonist alone; higher = enhanced NF-kB activity. Summed up: (§1)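 Compound reached 10 μM final in each well by pin transfer, onto RAW-Dual murine macrophage reporter cells seeded at 50 000 per well in 384-well plates. After 1 hour at 37 °C, the cells were stimulated overnight with a PRR agonist. SEAP in the supernatant was read with QUANTI-Blue at 620 nm absorbance for NF-κB, and Lucia luciferase was read with QUANTI-Luc luminescence for IRF. Each signal was turned into fold change against the mean agonist-only control on the same plate, and two replicate plates were averaged with propagated errors.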

The test system is the same in assay [2]. The assay is described as follows: IRF reporter (Lucia luciferase) activity fold change vs agonist alone; higher = enhanced IRF activity. A digest of the protocol:
as §1

Assay [3] shares this test system. Nature of the assay: viability score (confluency relative to resting cells, overnight) (fraction); higher = more viable, active = viable (0.7 or more). Summed up:
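In 384-well plates, RAW-Dual macrophages received compound at a final 10 μM overnight. Two confluency masks were then made with IncuCyte software from IncuCyte images of all imaged wells. The viability score is defined as confluency relative to resting cells. Passing the cutoff required both masks to lie above 70% of resting cells.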

Setting [4] is: agonist: CpG ODN 1826 0.5 ug/mL.

In the case of `O=C(C=Cc1ccccc1)NC(NC(=S)Nc1cccc(O)c1)C(Cl)(Cl)Cl` (centres undefined), the NF-kB reporter worked out at 0.835 ± 0.074 in assay [1] (setting [4]), 0.803 ± 0.1 in assay [1] (agonist: LPS 0.1 ug/mL) and 0.972 ± 0.099 in assay [1] (agonist: MPLA […]). Further, the IRF reporter is 0.737 ± 0.024 in assay [2] (agonist: 3'3'-cGAMP 10 ug/mL), 1.25 ± 0.23 in assay [2] (agonist: LPS 0.1 ug/mL) and 1.3 ± 0.28 in assay [2] (agonist: MPLA […]). Moreover, the viability score in assay [3] was 1.03 (active).
Regarding `COc1ccc(Nc2nc(Nc3ccc4ncccc4c3)nc(N3CCOCC3)n2)cc1`, the NF-kB reporter came to 0.279 ± 0.013 in assay [1] (setting [4]), 1.36 ± 0.11 in assay [1] (agonist: LPS 0.1 ug/mL) and 2.85 ± 0.15 in assay [1] (agonist: MPLA […]). Moreover, the IRF reporter in assay [2] (agonist: 3'3'-cGAMP 10 ug/mL) stood at 0.34 ± 0.015; in assay [2] (agonist: LPS 0.1 ug/mL), 1.61 ± 0.24; in assay [2] (agonist: MPLA […]) it was 2.74 ± 0.57. The viability score in assay [3] is 0.904 (active).
`CC(C)Oc1ccc(C(=O)N2CCC(c3ccccc3)S(=O)(=O)CC2)cn1` (centres undefined): the NF-kB reporter stood at 1.06 ± 0.08 in assay [1] (setting [4]), 0.861 ± 0.13 in assay [1] (agonist: LPS 0.1 ug/mL) and 0.998 ± 0.052 in assay [1] (agonist: MPLA […]). The IRF reporter in assay [2] (agonist: 3'3'-cGAMP 10 ug/mL) was found to be 0.921 ± 0.054; in assay [2] (agonist: LPS 0.1 ug/mL), 1.03 ± 0.049; in assay [2] (agonist: MPLA […]), 0.968 ± 0.13. For the same compound, the viability score in assay [3] was 0.989 (active).
As for `O=C(CS(=O)Cc1ccco1)NC/C=C\COc1cc(CN2CCCCC2)ccn1` (centres undefined), the NF-kB reporter in assay [1] (setting [4]) turned out to be 0.989 ± 0.16; in assay [1] (agonist: LPS 0.1 ug/mL), 1.02 ± 0.14; in assay [1] (agonist: MPLA […]), 0.928 ± 0.052. Further, the IRF reporter in assay [2] (agonist: 3'3'-cGAMP 10 ug/mL) is 0.897 ± 0.043; in assay [2] (agonist: LPS 0.1 ug/mL), 1.24 ± 0.3; in assay [2] (agonist: MPLA […]), 1 ± 0.24. In addition, the viability score in assay [3] is 0.997 (active).
Turning to `Cc1[nH]c2ccccc2c1CCNCc1ccc(/C=C/C(=O)NO)cc1`, the values for the NF-kB reporter in assay [1] (setting [4]), in assay [1] (agonist: LPS 0.1 ug/mL) and in assay [1] (agonist: MPLA […]) were 0.22 ± 0.015, 1.58 ± 0.1 and 2.77 ± 0.17, respectively. The IRF reporter in assay [2] (agonist: 3'3'-cGAMP 10 ug/mL) was 0.0565 ± 0.0025; in assay [2] (agonist: LPS 0.1 ug/mL), 0.355 ± 0.032; in assay [2] (agonist: MPLA […]) it was 0.509 ± 0.06. The viability score in assay [3] was 0.055 (inactive).
Regarding `Cc1cccc(OCCCOc2cccc3cccnc23)c1C`, the NF-kB reporter in assay [1] (setting [4]) was 0.735 ± 0.068; in assay [1] (agonist: LPS 0.1 ug/mL) it was 0.895 ± 0.055; in assay [1] (agonist: MPLA […]), 1.07 ± 0.1. Further, the IRF reporter was 0.974 ± 0.053 in assay [2] (agonist: 3'3'-cGAMP 10 ug/mL), 1.44 ± 0.083 in assay [2] (agonist: LPS 0.1 ug/mL) and 1.7 ± 0.22 in assay [2] (agonist: MPLA […]). Further, in assay [3], the viability score was 0.978 (active).
As to `CCNC(=O)CCC/C=C\C[C@@H]1[C@@H](/C=C/C(O)CCc2ccccc2)[C@@H](O)C[C@@H]1O` (some centres undefined), the NF-kB reporter in assay [1] (setting [4]) stood at 0.953 ± 0.059; in assay [1] (agonist: LPS 0.1 ug/mL), 0.965 ± 0.076; in assay [1] (agonist: MPLA […]), 0.953 ± 0.041. Moreover, the IRF reporter amounted to 0.994 ± 0.055 in assay [2] (agonist: 3'3'-cGAMP 10 ug/mL), 0.961 ± 0.061 in assay [2] (agonist: LPS 0.1 ug/mL) and 0.95 ± 0.1 in assay [2] (agonist: MPLA […]). In assay [3], the viability score is 1.01 (active).
In the case of `COC(=O)C1=C(C)N(c2ccc(Br)cc2)C(=O)C1=Cc1ccc(O)cc1`, the NF-kB reporter stood at 1.12 ± 0.088 in assay [1] (setting [4]), 0.956 ± 0.1 in assay [1] (agonist: LPS 0.1 ug/mL) and 0.93 ± 0.057 in assay [1] (agonist: MPLA […]). The IRF reporter was determined as 0.468 ± 0.035 in assay [2] (agonist: 3'3'-cGAMP 10 ug/mL), 1.31 ± 0.16 in assay [2] (agonist: LPS 0.1 ug/mL) and 1.05 ± 0.065 in assay [2] (agonist: MPLA […]). For the same compound, the viability score in assay [3] was 1.01 (active).
Turning to `COc1ccc(C=Nn2cc(-c3ccc(Cl)cc3)nc2N=Cc2cc(Br)cc(Br)c2O)cc1`, the NF-kB reporter in assay [1] (setting [4]) turned out to be 0.863 ± 0.068; in assay [1] (agonist: LPS 0.1 ug/mL) it was 0.919 ± 0.067; in assay [1] (agonist: MPLA […]), 0.874 ± 0.094. The IRF reporter in assay [2] (agonist: 3'3'-cGAMP 10 ug/mL) worked out at 0.883 ± 0.037; in assay [2] (agonist: LPS 0.1 ug/mL), 1.08 ± 0.14; in assay [2] (agonist: MPLA […]), 1.07 ± 0.23. The viability score in assay [3] is 1.02 (active).
For `NC(=O)C1CCCN1c1ncccc1C(F)(F)F` (centres undefined), the results for the NF-kB reporter in assay [1] (setting [4]), in assay [1] (agonist: LPS 0.1 ug/mL) and in assay [1] (agonist: MPLA […]) were 1.16 ± 0.068, 1.09 ± 0.089 and 0.994 ± 0.028, respectively. Further, the IRF reporter in assay [2] (agonist: 3'3'-cGAMP 10 ug/mL) came to 1.01 ± 0.088; in assay [2] (agonist: LPS 0.1 ug/mL), 1.06 ± 0.063; in assay [2] (agonist: MPLA […]) it was 1.01 ± 0.1. Moreover, the viability score in assay [3] was 0.997 (active).
With `Cc1ccc(-c2nc(O)nc3ccccc23)cc1`, the NF-kB reporter in assay [1] (setting [4]) was found to be 1.28 ± 0.37; in assay [1] (agonist: LPS 0.1 ug/mL), 1.11 ± 0.086; in assay [1] (agonist: MPLA […]), 1.07 ± 0.086. Further, the figures for the IRF reporter in assay [2] (agonist: 3'3'-cGAMP 10 ug/mL), in assay [2] (agonist: LPS 0.1 ug/mL) and in assay [2] (agonist: MPLA […]) were 0.786 ± 0.054, 0.967 ± 0.14 and 0.966 ± 0.11, respectively. In assay [3], the viability score was 0.931 (active).
`COC(=O)c1ccc(CSc2ccc3nnc(-c4cccc(F)c4)n3n2)o1`: the results for the NF-kB reporter in assay [1] (setting [4]), in assay [1] (agonist: LPS 0.1 ug/mL) and in assay [1] (agonist: MPLA […]) were 1 ± 0.08, 1.18 ± 0.072 and 1.03 ± 0.062, respectively. The IRF reporter in assay [2] (agonist: 3'3'-cGAMP 10 ug/mL) is 0.966 ± 0.035; in assay [2] (agonist: LPS 0.1 ug/mL), 1.05 ± 0.082; in assay [2] (agonist: MPLA […]) it was 0.968 ± 0.093. Moreover, the viability score in assay [3] is 0.998 (active).
